Here are results for 13 compounds from PubChem BioAssay (EPA / NIEHS).

The AC50 is the concentration giving half of the maximal activity seen.

Several values for one entry are separate records, joined by “and”; a condition that tells them apart may be missing. Identical values can stand only once. Inconclusive results are not listed. The source holds several records for some structures; these can differ, active in one and inactive in another. Activity calls are given as the source filed them. How the source made its calls: active means hit-call score of the fitted dose curve at least 0.9, where 1 is the maximum; inconclusive means response in the unintended direction; inactive means score below 0.9.

A short description of assay [1]: TOX21_p53_BLA_p2_viability: Viability Assessment in the Tox21 HCT-116 p53 Agonism Beta-lactamase Assay, Phase 2 (AID 2283591).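 Further: compound exposure lasted 16 h at 37 °C; actives lower the ATP signal meaning cytotoxicity.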 In a few lines: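 Cytotoxicity readout: CellTiter-Glo ATP luminescence, 30 min at room temperature, after the beta-lactamase read. Cells were HCT116 exposed 16 h at 37C to compounds pin-transferred at 217-fold dilution from DMSO stocks.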

Assay [2] deals with Cellular tumor antigen p53 (Homo sapiens) (UniProt P04637). Put plainly: TOX21_p53_BLA_p2_ratio: Tox21 HCT-116 p53 Agonism Beta-lactamase Assay, Ratio, Phase 2 (AID 2283592). In a few lines: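 In this cell-based reporter format, HCT116 cells were dosed with chemicals delivered from DMSO by 217-fold dilution and incubated 16 h at 37C. Emission at 460 and 530 nm after 2 h CCF4-AM loading provided the ratio, fitted upward versus DMSO.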
Cellular tumor antigen p53 (Homo sapiens), sequence (P04637 whole entry, looked up): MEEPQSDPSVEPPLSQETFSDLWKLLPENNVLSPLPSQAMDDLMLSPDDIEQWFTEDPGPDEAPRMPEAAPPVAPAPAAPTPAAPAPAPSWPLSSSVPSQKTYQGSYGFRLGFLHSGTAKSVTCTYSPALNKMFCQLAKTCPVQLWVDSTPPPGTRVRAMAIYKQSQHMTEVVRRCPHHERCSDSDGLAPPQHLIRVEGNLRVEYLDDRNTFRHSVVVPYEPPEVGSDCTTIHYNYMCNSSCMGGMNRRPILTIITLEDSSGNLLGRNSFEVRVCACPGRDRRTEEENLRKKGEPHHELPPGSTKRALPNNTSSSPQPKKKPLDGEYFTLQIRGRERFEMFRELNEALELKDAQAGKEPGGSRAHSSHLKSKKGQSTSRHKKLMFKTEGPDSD

A short description of assay [3]: TOX21_p53_BLA_p3_viability: Viability Assessment in the Tox21 HCT-116 p53 Agonism Beta-lactamase Assay, Phase 3 (AID 2283593).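 Further: cells exposed to compound for 16 h before reading.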 In a few lines:
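Cellular ATP was quantified by CellTiter-Glo luminescence, read after 30 min at room temperature. Beforehand, HCT116 cells (4000/well) received compound 5 h post-seeding, 217-fold diluted from DMSO, then incubated 16 h at 37C.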

Assay [4] addresses Cellular tumor antigen p53 (Homo sapiens) (UniProt P04637). Briefly: TOX21_p53_BLA_p3_ratio: Tox21 HCT-116 p53 Agonism Beta-lactamase Assay, Ratio, Phase 3 (AID 2283596). A digest of the protocol: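 HCT116 p53-bla cells (4000/well) given compound in DMSO (217-fold dilution) after 5 h, incubated 16 h at 37C. CCF4-AM substrate 2 h at room temperature; 460/530 nm emission ratio, gain fitted against DMSO.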

Assay [5] is described as follows: TOX21_p53_BLA_p4_viability: Viability Assessment in the Tox21 HCT-116 p53 Agonism Beta-lactamase Assay, Phase 4 (AID 2283597).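 Further: hits lower the luminescence signal meaning cytotoxicity.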 A digest of the protocol:
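We seeded HCT116 p53 reporter cells at 4000/well and waited 5 h. We then added compounds in DMSO at a 217-fold dilution and incubated for 16 h. Viability was read as CellTiter-Glo luminescence after 30 min at RT.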

Assay [6] concerns the target Cellular tumor antigen p53 (Homo sapiens) (UniProt P04637). Briefly: TOX21_p53_BLA_p5_ratio: Tox21 HCT-116 p53 Agonism Beta-lactamase Assay, Ratio, Phase 5 (AID 2283599). In a few lines: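 Beta-lactamase reporter ratio (blue 460 nm over green 530 nm, 405 nm excitation) after 2 h CCF4-AM loading, in HCT-116 cells exposed 16 h at 37 C to compounds pinned at 217-fold dilution. Increases relative to DMSO baseline scored.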

The nature of assay [7]: TOX21_p53_BLA_p5_viability: Viability Assessment in the Tox21 HCT-116 p53 Agonism Beta-lactamase Assay, Phase 5 (AID 2283600). A digest of the protocol: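 Compounds, pinned from DMSO at 217-fold dilution, were left on the cells for 16 h. The viability endpoint was ATP content measured by CellTiter-Glo luminescence, where falling signal reflects cytotoxicity.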
The target of assay [8] is Cellular tumor antigen p53 (Homo sapiens) (UniProt P04637). Briefly: TOX21_p53_BLA_p4_ratio: Tox21 HCT-116 p53 Agonism Beta-lactamase Assay, Ratio, Phase 4 (AID 2283601). A digest of the protocol: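 Signal is the blue/green (460nm/530nm) ratio of cleaved versus uncleaved CCF4-AM substrate, read after 2 h substrate loading. Cells were HCT116 carrying the p53-responsive beta-lactamase reporter, dosed 16 h at 37C, 5% CO2; CellTiter-Glo measured in parallel.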

Take `CCCCCCCCCC(=O)NO`: the compound was classed as inactive in assay [1], in assay [2], in assay [3], in assay [4], in assay [5] and in assay [6]. For the same compound, the call in assay [7] and in assay [8] was inactive. Besides, the results for the concentration at half-maximal activity (AC50) in assay [2] and in assay [8] were 23.1 µM (active) and 24.3 µM (active), respectively.
Turning to `CC=CC(=O)CCCC`, the result in assay [1], in assay [2], in assay [3], in assay [4] and in assay [5] was inactive.
As to `CC1=CC(=C(c2ccc(N)cc2)c2ccc(N)cc2)C=CC1=N`, the call in assay [1], in assay [2], in assay [3], in assay [4], in assay [5] and in assay [6] was inactive. The compound was called inactive in assay [7] and in assay [8]. Further, the AC50 in assay [2] is 19.9 µM (active).
As for `CCCCCOC(=O)CCCC`, the call in assay [1], in assay [2] and in assay [3] was inactive.
`CCc1nn(CCCN2CCN(c3cccc(Cl)c3)CC2)c(=O)n1CCOc1ccccc1`: the call in assay [1], in assay [2], in assay [3], in assay [4], in assay [6] and in assay [7] was inactive. Further, the result in assay [8] was inactive. Besides, the half-maximal activity concentration (AC50) in assay [3] was 18.9 µM (active); in assay [5] it was 23 µM (active) and 14.9 µM (active).
In the case of `NNCCc1ccccc1`, the compound was called inactive in assay [1], in assay [2], in assay [3], in assay [4], in assay [5] and in assay [6]. In addition, the compound was called inactive in assay [7] and in assay [8]. For the same compound, in assay [5], the AC50 was 74.1 µM (active).
For the compound `O=S(=O)(O)c1ccc2nc(-c3ccccc3)[nH]c2c1`, the AC50 in assay [1] is 30.2 µM (active) and 19.9 µM (active); in assay [3], 15.6 µM (active); in assay [5], 33.8 µM (active) and 23 µM (active); in assay [7], 24.8 µM (active). The result in assay [2], in assay [3], in assay [4] and in assay [7] was inactive.
For the compound `CCOC(=O)c1c(C)n(C)c2ccc(O)cc12`, the result in assay [1], in assay [2], in assay [3], in assay [4], in assay [5] and in assay [6] was inactive.
Turning to `CCO[Si](C)(CCCOCC1CO1)OCC` (configuration not stated), the compound was classed as inactive in assay [1], in assay [2], in assay [3], in assay [4], in assay [5] and in assay [6].
For `COC1=C(OC)C(=O)C(C/C=C(\C)CC/C=C(\C)CC/C=C(\C)CC/C=C(\C)CC/C=C(\C)CC/C=C(\C)CC/C=C(\C)CC/C=C(\C)CC/C=C(\C)CCC=C(C)C)=C(C)C1=O`, the compound was classed as inactive in assay [1], in assay [2], in assay [3], in assay [4], in assay [5] and in assay [6]. Besides, the compound was classed as inactive in assay [7] and in assay [8]. The concentration at half-maximal activity (AC50) in assay [4] is 42.8 µM (active).
Regarding `CCOc1cccc(N)c1`, the compound was called inactive in assay [1], in assay [2] and in assay [3].
`CSc1ccc2c(c1)N(CCC1CCCCN1C)c1ccccc1S2` (configuration not stated): the AC50 in assay [1] is 37 µM (active) and 75.4 µM (active); in assay [2], 43.6 µM (active) and 79 µM (active); in assay [3] it was 73 µM (active); in assay [5], 35.8 µM (active) and 59.3 µM (active); in assay [6], 43.3 µM (active) and 86 µM (active); in assay [7], 43.8 µM (active) and 85.2 µM (active). For the same compound, the AC50 in assay [8] is 43.4 µM (active) and 82.3 µM (active). In addition, the compound was classed as inactive in assay [3] and in assay [4].
Take `C=C(CC)C(=O)c1ccc(OCC(=O)O)c(Cl)c1Cl`: the outcome in assay [1], in assay [3], in assay [5], in assay [6], in assay [7] and in assay [8] was inactive. Further, the concentration at half-maximal activity (AC50) is 13.8 µM (active) and 6.46 µM (active) in assay [2]; 50.8 µM (active) and 38.9 µM (active) in assay [4]; 45.8 µM (active) in assay [5]; 24.7 µM (active) in assay [6]; 25.2 µM (active) in assay [8].
